# Most compounds without a hit are left out; they make up all but 3.1% or so of the library.
# Vif-A3F inh: Vif-A3F binding inhibition; hit rate 0.2% among 390,000; Potency, µM (series often up to 46.1 µM), without a hit: at the top dose activity, negative = active; HeLa A3F-eYFP + Vif (tagged APOBEC3F with the HIV-1 protein that degrades it), YFP fluorescence increase; also: potency is read from the fitted curve at half-maximal effect; % of control where 0% means no effect; nearly all actives have a fitted effect of over 65% in size
#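 Fluorescence increase (Ex 488/Em 500-530) after overnight compound treatment at 37 deg C flags inhibition of Vif-driven A3F-eYFP loss in stable HeLa A3F-eYFP/Vif cells seeded overnight beforehand.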
# PLK1 PBD block: blocks phosphopeptide binding to human PLK1 polo-box domain | P53350 | Plk1 PBD binding of FITC phosphopeptide, fluorescence polarization | Potency, µM, for the others: max response, negative = inhibition, hits mostly inhibitors | hit rate 2.8% among 360,000 | AID 720504; also: potency is read from the fitted curve at half-maximal effect; series mostly up to about 57 µM; % is scaled to controls: 0 for no effect and ±100 for the full control effect; nearly all actives have a fitted effect of over 65% in size
# Vif-APOBEC3G blk: Vif-A3G binding inhibition. Q9HC16. HeLa A3G-eYFP + Vif (tagged APOBEC3G with the HIV-1 protein that degrades it), YFP fluorescence, overnight. Potency, µM (series often up to 46.1 µM), for the others: top-dose activity, negative = active, most hits filed as inhibitors. hit rate 0.076% among 410,000. AID 602310; also: potency is read from the fitted curve at half-maximal effect; % is scaled to controls: 0 for no effect and ±100 for the full control effect; nearly all actives have a fitted effect of over 60% in size
#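 HeLa cells stably expressing Vif and C-terminally eYFP-tagged A3G, seeded overnight at 37 deg C, then exposed to compound by pintool overnight at 37 deg C. Rise in yellow fluorescence (Ex 488/Em 500-530, Acumen) marks blocked Vif-driven A3G degradation.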
# VDR inh: inhibitors of human vitamin D receptor | hit rate 0.93% among 400,000 | P11473 | AID 504847 | Potency, µM, for the others: max response, negative = inhibition, usual class: inhibitors | VDR-SRC2-3 peptide fluorescence polarization, 2 h; also: potency is read from the fitted curve at half-maximal effect; % is scaled to controls: 0 for no effect and ±100 for the full control effect
#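 Fluorescence polarization assay of small-molecule disruption of VDR binding to coregulator peptide SRC2-3. Compounds and controls pin-transferred, then read after 2 h incubation at ambient room temperature.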
# TSHR antagonist: human thyrotropin receptor antagonism; activity change, negative = inhibition, % at 11.5 µM; P16473; hit rate 0.2% among 330,000; TSHR-expressing cells, TSH-stimulated cAMP HTRF, 2 h; stronger effect = lower value;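 active = activity change below a set negative limit, meaning inhibition stronger than a set level, cut at about -70% in these data; inconclusive = activity change between two set negative limits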; also: % is scaled to controls: 0 for no effect and ±100 for the full control effect
# Target sequence (P16473 whole entry, looked up): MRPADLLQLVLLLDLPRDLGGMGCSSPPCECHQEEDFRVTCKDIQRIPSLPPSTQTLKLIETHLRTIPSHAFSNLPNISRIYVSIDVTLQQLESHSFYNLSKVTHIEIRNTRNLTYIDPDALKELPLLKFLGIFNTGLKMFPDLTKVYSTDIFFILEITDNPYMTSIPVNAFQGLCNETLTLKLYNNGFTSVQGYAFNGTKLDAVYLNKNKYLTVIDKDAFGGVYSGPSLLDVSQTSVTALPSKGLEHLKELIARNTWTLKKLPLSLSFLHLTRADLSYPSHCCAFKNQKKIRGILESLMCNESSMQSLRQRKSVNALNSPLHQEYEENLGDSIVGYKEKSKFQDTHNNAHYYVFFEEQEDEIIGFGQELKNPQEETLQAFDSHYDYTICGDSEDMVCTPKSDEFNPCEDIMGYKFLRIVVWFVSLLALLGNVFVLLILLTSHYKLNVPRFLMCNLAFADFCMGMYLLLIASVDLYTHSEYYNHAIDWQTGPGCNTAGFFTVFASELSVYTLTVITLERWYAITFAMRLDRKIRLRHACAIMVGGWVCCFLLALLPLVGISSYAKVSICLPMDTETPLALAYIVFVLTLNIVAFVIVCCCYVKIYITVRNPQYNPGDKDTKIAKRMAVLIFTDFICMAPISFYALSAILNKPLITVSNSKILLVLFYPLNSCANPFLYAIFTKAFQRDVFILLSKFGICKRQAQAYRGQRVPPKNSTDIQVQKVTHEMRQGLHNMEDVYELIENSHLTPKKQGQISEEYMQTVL
#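 Inhibition of cAMP made by TSHR-expressing cells under TSH stimulation (4nM final, EC80; 2 h, 37 deg C) is quantified with a one-step lysis HTRF kit, anti-cAMP cryptate versus cAMP-d2.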
# * marks the source's active call; other numbers are inactive results; ? = inconclusive; . = no result shown; [ ] = another dose, or the depositor's remark. Unless noted, calls follow the shape of the dose curve; as a rule, active = well fitted curve in the direction sought with a large enough effect; inconclusive = small, poorly fitted or top-dose-only effect, or another doubt; inactive = no such curve, though single readings can be large; an effect the other way counts as inactive or inconclusive.
SMILES,Vif-A3F inh,PLK1 PBD block,Vif-APOBEC3G blk,VDR inh,TSHR antagonist
COc1ccc(/C=C/C(=O)CC(O)(c2ccccc2)C(F)(F)F)cc1 (stereo not drawn),-3%,-6%,-11%,35µM*,-19
O=C(OCCF)N1CCN(/[N+]([O-])=N/Oc2ccc([N+](=O)[O-])cc2[N+](=O)[O-])CC1,.,.,-3%,.,.
Cc1c(Cc2ccccc2)sc(NC(=O)C(C)(C)C)c1C(N)=O,0%,19µM*,-10%,-8%,6
COc1ccccc1-c1nccc(Nc2ccc(F)cc2)n1,.,.,.,50µM*,.
N#CC1=C(N)C2=CCCC[C@H]2[C@H](c2ccccc2)C1(C#N)C#N,-3%,-27%,4%,79µM*,-4
O=C(CN(C1CCCCC1)S(=O)(=O)c1ccccc1)NCC1CCCO1 (stereo not drawn),-6%,-1%,1%,-3%,0
COc1ccc(CNC(=S)Nc2cc(C)ccc2C)cc1,3%,?,5%,22%,1
CN1CCN(S(=O)(=O)c2ccc(N3CCc4ccccc4C3)nc2)CC1,-3%,7.5µM*,0%,?,28
COc1cccc(CN(C)Cc2c(O)ccc3ccccc23)c1,-5%,17µM*,1%,0%,3
COCCCNC(=O)/C(C#N)=C/c1ccc(OCC(=O)O)c(OC)c1,2%,21µM*,3%,-5%,2
O=C(N/N=C/c1ccco1)c1cc(-c2cccs2)[nH]n1,1%,-4%,-7%,-2%,-9
CC[C@H](C)[C@H](NC(=O)[C@H](CCC(=O)O)NC(=O)[C@H](CC(N)=O)NC(=O)[C@@H](N)[C@@H](C)O)C(=O)N[C@H](C(=O)N[C@@H](CCC(=O)O)C(=O)N[C@@H](CCC(=O)O)C(=O)N[C@@H](CCC(N)=O)C(=O)N[C@@H](Cc1ccc(O)cc1)C(=O)N[C@H](C(=O)N1CCC[C@H]1C(=O)N[C@@H](CCC(N)=O)C(=O)N[C@@H](CO)C(=O)N[C@@H](CC(C)C)C(=O)N[C@@H](C)C(=O)N[C@H](C(=O)N[C@@H](CC(C)C)C(=O)N[C@@H](CCC(=O)O)C(=O)N[C@@H](CO)C(=O)N[C@H](C(=O)N[C@@H](Cc1ccccc1)C(=O)N[C@@H](CCC(N)=O)C(=O)N[C@@H](CCC(=O)O)C(=O)N[C@@H](CC(C)C)C(=O)NCC(=O)N[C@@H](CCCCN)C(=O)N[C@@H](CC(C)C)C(=O)N[C@H](C(=O)NCC(=O)N1CCC[C@H]1C(=O)N[C@@H](CC(N)=O)C(=O)N[C@@H](CO)C(=O)N[C@@H](CCC(N)=O)C(=O)O)[C@@H](C)O)C(C)C)[C@@H](C)O)[C@@H](C)O)C(C)C,.,.,.,-3%,.
CCOC(=O)C1CCN(S(=O)(=O)c2c(Cl)ccc3nonc23)CC1,.,.,.,.,-90*
COc1ccc2[nH]cc(CCNc3ncncc3-c3ccccc3C)c2c1,.,.,.,-27%,.
Cc1cc(N(C)C)ccc1/C=C/c1ccnc2ccccc12,.,.,-1%,.,.
COc1cccc(NC(=O)c2sc3nc(C)c(C(=O)Nc4ccc(C)cc4C)c(-c4cccs4)c3c2N)c1,-10%,.,0%,-24%,.
COc1ccccc1CNC(=O)CCS(=O)(=O)Cc1ccc(C)cc1,3%,27µM*,8%,?,16
O=c1oc2c3c4c(cc2c(C(F)(F)F)c1CCN1CCOCC1)CCCN4CCC3,7.9µM*,33%,?,7%,-6
CC1(C)CC(=O)C2=C(C1)NC(Nc1nc3ccccc3o1)=NC21CCCC1,-3%,27µM*,-1%,-27%,20
Oc1ccc(Br)cc1/C=N/n1c(C2CCCCC2)n[nH]c1=S,0%,27µM*,-12%,-28%,-9
Cc1ccc2ccc3cc(C(=O)Nc4ccc(C)c(F)c4)nc3c2[nH]1,?,.,13µM*,8%,.
CCc1ccc(-n2nc(CO)c(C(=O)NCc3ccccc3Cl)n2)cc1,0%,.,3%,12%,.
O=c1c2c(-c3cccs3)csc2[nH]c(=S)n1-c1ccccc1,2%,21µM*,-1%,13%,8
CCOc1ccc(CNC(=O)CCCn2nc(CC)n3c(cc4occc43)c2=O)cc1,-12%,-6%,0%,-8%,-110*
COc1ccc(NC(=O)CS(=O)(=O)c2ccc(Br)cc2)cc1,-2%,-6%,-1%,6%,-6
SMILES,Vif-A3F inh,PLK1 PBD block,Vif-APOBEC3G blk,VDR inh,TSHR antagonist
O=C(CCCCn1c(=O)c2ccccc2n(Cc2cccc(Cl)c2)c1=O)NCc1ccc2c(c1)OCO2,-7%,.,-16%,5%,.
CN(C)/C=C1/C(=O)N(c2ccc([N+](=O)[O-])cc2)N=C1c1ccccc1,.,.,.,.,-24
Nc1ccccc1C(=O)C[C@@H](N)C(=O)O,.,.,.,8%,.
CC(C)c1ccc(Nc2nnns2)cc1,4%,27µM*,1%,79µM*,-6
CC(=O)Nc1cccc(C(=O)N/N=C/c2cccc(C)n2)c1,7%,27µM*,1%,?,5
CCOC(=O)c1c(-c2cccc([N+](=O)[O-])c2)csc1NC(=O)CCCOc1ccccc1,-14%,-11%,-7%,-2%,26
CC(C)[C@H](NC(=O)c1ccccc1)C(=O)OCc1nnc(-c2ccccc2)o1,10%,27µM*,0%,-1%,-4
O=C(COC(=O)/C=C/c1ccc(OC(F)F)cc1)NCCN1C(=O)CSC1=O,1%,?,-3%,6%,-8
COc1ccc(OC)c(CNc2ncnc3c2nc2n3CCCC2)c1,1%,.,-7%,-2%,.
Cc1nc2scc(C)n2c(=O)c1S(=O)(=O)NCC1CCN(Cc2ccc(Cl)cc2)CC1,?,19µM*,3%,-8%,2
Cc1ccc(S(=O)(=O)N2C(c3cccc(Cl)c3)CC=C(C(=O)O)C2c2cccc(Cl)c2)cc1 (stereo not drawn),.,-4%,.,.,.
Cc1ccc2nc(/C(C#N)=C\c3ccc([N+](=O)[O-])o3)[nH]c2c1,?,-7%,6.3µM*,22%,-27
CCNc1nc(N)nc(Oc2ccc(OCC(=O)OC)nn2)n1,5%,.,0%,8%,.
COc1ccc(-c2ccc(/C=N/N3C(=O)C4C5C=CC(C6CC56)C4C3=O)o2)c([N+](=O)[O-])c1 (stereo not drawn),-21%,2%,-4%,?,2
COCCNc1cnn(-c2ccccc2)c(=O)c1Cl,5%,6%,-9%,-5%,-122*
CC(C)CCN(C(=O)Nc1ccc(Cl)c(Cl)c1)C1CCN(C(C)C)CC1,-1%,.,3%,4%,.
Cc1ccc(OCc2cc(=O)n3ccsc3n2)c(NC(=O)c2ccco2)c1,-6%,.,3%,-12%,.
COc1ccc(OC(C)c2nc3ccccc3[nH]2)cc1 (stereo not drawn),0%,.,1%,1%,.
COc1ccc(NC(=O)Cc2c[nH]c3ccccc23)cc1S(=O)(=O)N1CCCCC1,1%,-1%,0%,-11%,-75*
COc1ccc2c(c1)C(=O)[C@@H](OC(=O)Nc1ccc(C)c(Br)c1)[C@H](c1ccc(OC)c(Br)c1)O2,.,.,.,-7%,.
CCOC(=O)c1ccc(NC(=O)CSc2nc(-c3cccs3)cc(C(F)(F)F)c2C#N)cc1,4µM*,.,?,-7%,.
CC(=O)c1cc(C#N)c(N2CCCC2)nc1C,-27%,30µM*,-4%,?,-13
O=C(O)c1ccc(-c2nc3ccccc3[nH]2)cc1,2%,4%,1%,9%,7
Cc1ccc(C)c(-n2nnnc2SCC(=O)NCC2CCCO2)c1 (stereo not drawn),-3%,8%,-3%,-5%,18
C[C@H]1O[C@@H](n2cnc3c(N)ncnc32)C[C@@H]1OP(=O)(O)OP(=O)(O)OP(=O)(O)O,.,.,.,-4%,.
C=CCOC(=O)C1(C(NC(=O)OC)c2ccccc2)C(=O)Cc2ccccc21 (stereo not drawn),.,.,.,-20%,.

# Assay outcomes as filed in PubChem BioAssay.
